Measured values reported in PubChem BioAssay (NCI).
Where “and” joins values, the source holds several entries; their conditions need not be identical. Identical values can stand only once. About 83,000 compounds went through this panel and 20% of them were active in at least one assay; those are over-represented in the sample as a whole.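 Each cell line was grown in a 96-well plate and treated with one concentration of compound for 48 hours. Values below 10 were considered active.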

Columns and labels:
Experiment in all cases: NCI-60 one-dose screen, 48 h (100 = growth as untreated, 0 = no growth, -100 = all killed)
Conditions in all cases: 10 µM unless noted
HCT-15 colon = tested on: HCT-15 colon
HT29 colon = tested on: HT29 colon
SNB-75 CNS = tested on: SNB-75 CNS
SNB-19 CNS = tested on: SNB-19 CNS
U251 CNS = tested on: U251 CNS
PC-3 prostate = tested on: PC-3 prostate
SK-MEL-5 melanoma = tested on: SK-MEL-5 melanoma
UACC-62 melanoma = tested on: UACC-62 melanoma
LOX IMVI melanoma = tested on: LOX IMVI melanoma
SK-MEL-28 melanoma = tested on: SK-MEL-28 melanoma
SK-MEL-2 melanoma = tested on: SK-MEL-2 melanoma
EKVX NSCLC = tested on: EKVX NSCLC
SN12C renal = tested on: SN12C renal
UO-31 renal = tested on: UO-31 renal
TK-10 renal = tested on: TK-10 renal
ACHN renal = tested on: ACHN renal
CAKI-1 renal = tested on: CAKI-1 renal
CCRF-CEM leukemia = tested on: CCRF-CEM leukemia
MOLT-4 leukemia = tested on: MOLT-4 leukemia
A498 renal = tested on: A498 renal

Measured: growth

CCCCCCC(C)CC1=C(O)c2ccccc2C(=O)C1=O (stereo not drawn)
inactive: HCT-15 colon 28.4% | HT29 colon 66.6% | SNB-75 CNS 61.6% | SNB-19 CNS 46% | U251 CNS 46.3% | PC-3 prostate 33.9% | SK-MEL-5 melanoma 11.9% | UACC-62 melanoma 29.9% | LOX IMVI melanoma 10.2% | SK-MEL-28 melanoma 64.4% | SK-MEL-2 melanoma 68.9% | EKVX NSCLC 62% | SN12C renal 46.6% | UO-31 renal 42.7% | TK-10 renal 60.5% | ACHN renal 37.5% | CAKI-1 renal 39.7% | CCRF-CEM leukemia 33.3% | MOLT-4 leukemia 26.6%

COC(=O)c1nc(N)nc(C(=O)OC)c1C(=O)c1cccc2ccccc12
inactive: HCT-15 colon 102% | HT29 colon 104% | SNB-75 CNS 104% | SNB-19 CNS 103% | U251 CNS 108% | PC-3 prostate 97% | SK-MEL-5 melanoma 98.9% | UACC-62 melanoma 97.2% | LOX IMVI melanoma 95.3% | SK-MEL-28 melanoma 106% | SK-MEL-2 melanoma 106% | EKVX NSCLC 103% | SN12C renal 99.5% | UO-31 renal 89.7% | TK-10 renal 97.5% | ACHN renal 106% | CAKI-1 renal 96.3% | CCRF-CEM leukemia 101% | MOLT-4 leukemia 112%

ON=C(C1CCCCC1)C1CCCCC1
inactive: HCT-15 colon 106% | HT29 colon 103% | SNB-75 CNS 87.3% | SNB-19 CNS 100% | U251 CNS 98.1% | PC-3 prostate 98.1% | SK-MEL-5 melanoma 108% | UACC-62 melanoma 91.8% | LOX IMVI melanoma 95.6% | SK-MEL-28 melanoma 102% | SK-MEL-2 melanoma 107% | EKVX NSCLC 97.8% | SN12C renal 99.9% | UO-31 renal 89.3% | TK-10 renal 90.2% | ACHN renal 101% | CAKI-1 renal 87.4% | CCRF-CEM leukemia 99.8% | MOLT-4 leukemia 114%

O=[N+]([O-])c1ccc(N2CCN=N2)cc1
inactive: HCT-15 colon 80% | HT29 colon 88.4% | SNB-75 CNS 89.2% | SNB-19 CNS 94.7% | U251 CNS 88.1% | PC-3 prostate 73.8% | SK-MEL-5 melanoma 93.3% | UACC-62 melanoma 68.7% | LOX IMVI melanoma 73.3% | SK-MEL-28 melanoma 93.7% | SK-MEL-2 melanoma 92.2% | EKVX NSCLC 85.7% | SN12C renal 88.9% | UO-31 renal 64.3% | TK-10 renal 85.5% | ACHN renal 64.9% | CAKI-1 renal 79.4% | A498 renal 72.3% | CCRF-CEM leukemia 91.2% | MOLT-4 leukemia 90.8%

CCOC(=O)C(N)Cc1cc(I)c(O)c(I)c1 (stereo not drawn)
inactive: HCT-15 colon 107% and 96.6% | HT29 colon 105% and 104% | SNB-75 CNS 102% and 83.8% | SNB-19 CNS 109% and 95.9% | U251 CNS 104% and 110% | PC-3 prostate 98.3% and 89.8% | SK-MEL-5 melanoma 105% and 108% | UACC-62 melanoma 101% and 97% | LOX IMVI melanoma 110% and 105% | SK-MEL-28 melanoma 111% and 116% | SK-MEL-2 melanoma 108% and 120% | EKVX NSCLC 101% and 113% | SN12C renal 103% and 98.7% | UO-31 renal 81.6% and 78.6% | TK-10 renal 120% and 107% | ACHN renal 106% and 96% | CAKI-1 renal 91.6% and 89.2% | A498 renal 103% | CCRF-CEM leukemia 100% and 103% | MOLT-4 leukemia 102% and 112%

Cc1ccc(N)cc1S(=O)(=O)O
inactive: HCT-15 colon 107% and 113% | HT29 colon 95.3% and 124% | SNB-75 CNS 97.3% | SNB-19 CNS 107% and 108% | U251 CNS 106% and 103% | PC-3 prostate 98.9% | SK-MEL-5 melanoma 112% and 109% | UACC-62 melanoma 105% and 108% | LOX IMVI melanoma 105% and 109% | SK-MEL-28 melanoma 109% and 113% | SK-MEL-2 melanoma 120% | EKVX NSCLC 109% and 105% | SN12C renal 103% and 106% | UO-31 renal 84.4% and 91.5% | TK-10 renal 75% and 135% | ACHN renal 101% and 118% | CAKI-1 renal 96.8% and 106% | CCRF-CEM leukemia 60.6% and 109% | MOLT-4 leukemia 94.4%

Cc1cc(=NO)cc(C)n1O
inactive: HCT-15 colon 113% | HT29 colon 114% | SNB-75 CNS 92.6% | SNB-19 CNS 103% | U251 CNS 113% | PC-3 prostate 102% | SK-MEL-5 melanoma 112% | UACC-62 melanoma 102% | LOX IMVI melanoma 99.9% | SK-MEL-28 melanoma 112% | SK-MEL-2 melanoma 113% | EKVX NSCLC 105% | SN12C renal 100% | UO-31 renal 101% | TK-10 renal 84.7% | ACHN renal 117% | CAKI-1 renal 109% | A498 renal 93.9% | CCRF-CEM leukemia 80.9% | MOLT-4 leukemia 96.6%

COc1cc(NCCCCCNC(C)C)c2ncccc2c1
inactive: HCT-15 colon 96.7% and 96.6% | HT29 colon 85.9% and 67.1% | SNB-75 CNS 84.2% and 73.7% | SNB-19 CNS 96.1% and 81.2% | U251 CNS 94.8% and 85.9% | PC-3 prostate 86.3% and 89.1% | SK-MEL-5 melanoma 98.4% and 99% | UACC-62 melanoma 83.7% | LOX IMVI melanoma 87.3% and 82.5% | SK-MEL-28 melanoma 98.5% and 98.7% | SK-MEL-2 melanoma 93.1% and 66.7% | EKVX NSCLC 95.5% and 105% | SN12C renal 93.5% and 83.6% | UO-31 renal 59.7% and 45.4% | TK-10 renal 91.9% and 90.1% | ACHN renal 100% and 90.5% | CAKI-1 renal 91.6% and 92.5% | CCRF-CEM leukemia 106% and 117% | MOLT-4 leukemia 104% and 88%

COc1ccc(S(=O)(=O)c2ccc(F)cc2)cc1
inactive: HCT-15 colon 95.6% | HT29 colon 106% | SNB-75 CNS 101% | SNB-19 CNS 93.1% | U251 CNS 101% | PC-3 prostate 94.1% | SK-MEL-5 melanoma 106% | UACC-62 melanoma 93.9% | LOX IMVI melanoma 81.5% | SK-MEL-28 melanoma 104% | SK-MEL-2 melanoma 99% | EKVX NSCLC 122% | SN12C renal 97.8% | UO-31 renal 83.8% | TK-10 renal 95.4% | ACHN renal 103% | CAKI-1 renal 108% | A498 renal 108% | CCRF-CEM leukemia 84.6% | MOLT-4 leukemia 92.3%

COc1ccc2oc3cc(NCCN(C)C)ccc3c(=O)c2c1
inactive: HCT-15 colon 90.6% and 67% | HT29 colon 69.8% and 53% | SNB-75 CNS 87.2% and 81.5% | SNB-19 CNS 92.7% and 76.1% | U251 CNS 76.7% | PC-3 prostate 83.6% and 70.9% | SK-MEL-5 melanoma 93.3% and 75.5% | UACC-62 melanoma 100% and 101% | LOX IMVI melanoma 83% and 58.2% | SK-MEL-28 melanoma 96.1% and 91.3% | SK-MEL-2 melanoma 108% and 107% | EKVX NSCLC 85.9% | SN12C renal 81.7% and 64.2% | UO-31 renal 82.9% and 67.4% | TK-10 renal 106% and 98.9% | ACHN renal 74.5% and 58.9% | CAKI-1 renal 77.2% and 63.5% | CCRF-CEM leukemia 70.3% | MOLT-4 leukemia 80.3% and 50.9%

O=C(O)C#Cc1ccc(Cl)cc1
inactive: HCT-15 colon 103% | HT29 colon 98.1% | SNB-75 CNS 85.6% | SNB-19 CNS 99.8% | U251 CNS 93.8% | PC-3 prostate 92% | SK-MEL-5 melanoma 96.1% | UACC-62 melanoma 95.7% | LOX IMVI melanoma 91.5% | SK-MEL-28 melanoma 107% | SK-MEL-2 melanoma 98.4% | EKVX NSCLC 104% | SN12C renal 98.4% | UO-31 renal 95.6% | TK-10 renal 109% | ACHN renal 103% | CAKI-1 renal 95.4% | A498 renal 73.1% | CCRF-CEM leukemia 103% | MOLT-4 leukemia 87.5%

O=C(NC(=O)c1ccc(F)c(Cl)c1)NC1CC1
inactive: HCT-15 colon 86.5% and 74.6% | HT29 colon 96.4% and 94.5% | SNB-75 CNS 105% and 122% | SNB-19 CNS 104% | U251 CNS 104% | PC-3 prostate 98.6% and 87.5% | SK-MEL-5 melanoma 88% | UACC-62 melanoma 99.8% and 96.6% | LOX IMVI melanoma 98.6% | SK-MEL-28 melanoma 111% and 107% | SK-MEL-2 melanoma 107% | EKVX NSCLC 89.6% | SN12C renal 102% and 87.9% | UO-31 renal 96.8% | TK-10 renal 94.3% and 96.1% | ACHN renal 106% and 108% | A498 renal 95.8% and 96% | CCRF-CEM leukemia 97.2% and 101% | MOLT-4 leukemia 94.2% and 75.6%

O=C(c1ccncc1)c1c(Cc2ccccc2)ccc2ccccc12
inactive: HCT-15 colon 91.5% | HT29 colon 84.9% | SNB-75 CNS 90.4% | SNB-19 CNS 96.7% | U251 CNS 88.8% | PC-3 prostate 83% | SK-MEL-5 melanoma 80.1% | UACC-62 melanoma 66.3% | LOX IMVI melanoma 90.8% | SK-MEL-28 melanoma 90.2% | SK-MEL-2 melanoma 69.7% | EKVX NSCLC 66.5% | SN12C renal 90.6% | UO-31 renal 64.5% | TK-10 renal 107% | ACHN renal 93.8% | CAKI-1 renal 73.8% | A498 renal 104% | CCRF-CEM leukemia 103% | MOLT-4 leukemia 94.6%
